Compounds with a hit are over-represented: about 5.7% of the library has one in this group of screens.
S2 tox = cell viability loss in ATXN counter-screen; Potency, µM (series often up to 56.7 µM), hits mostly cytotoxic; S2 cells (HEK-293 line with an ATXN2-luciferase reporter) viability, CellTiter-Fluor protease fluorescence, 24 h; actives 0.49% (n = 400,000); AID 651635; further: potency means the concentration at half of the fitted maximal effect; nearly all actives have a fitted effect of over 40% in size
IL-1B inflam inh = inflammasome signaling inhibition, IL-1 beta readout; THP-1 LPS/ATP IL-1B secretion, AlphaLISA, 16 h; stronger effect = lower value; activity change, % at 57.5 µM; actives 4.7% (n = 360,000); in the data active means activity change below about -50%; inconclusive means mostly about -30% to -49%; further: on the % scale 0 is the no-effect control and ±100 the full control effect
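Secreted IL-1B measured by AlphaLISA bead assay after 16 h compound exposure of THP-1 cells; compounds (final up to 57.5 uM) added 1 h before LPS (250 ng/mL) and ATP (1.25 mM) stimulation; lower signal means less secretion.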
TGFb inhibitor = blocks TGF-b signaling; HepG2 CAGA-GFP TGF-b/SMAD3 reporter, GFP fluorescence, 18 h; TGF-beta stimulated, 500 pg/mL final; Potency, µM (titrated, usually from 46.1 µM), without a hit: at the highest dose activity, negative = inhibition, usual class: inhibitors; actives 1.2% (n = 410,000); further: potency means the concentration at half of the fitted maximal effect; on the % scale 0 is the no-effect control and ±100 the full control effect; nearly all actives have a fitted effect of over 65% in size
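Inhibition of TGF-beta-driven CAGA-GFP reporter expression in HEPG2 cells is measured by cellular GFP fluorescence after 18 h stimulation with 500 pg/mL recombinant TGF-beta in 1% FBS medium at 37 degrees C.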
HepG2 viability = counter-screen for TGF-b inhibitors: cytotoxicity in HepG2 cells; Potency, µM (titrated, usually from 46.1 µM), without a hit: top-dose activity change, negative = cytotoxicity, most hits filed as cytotoxic; actives 0.76% (n = 410,000); HepG2 CAGA-GFP viability, ATP luminescence, 18 h; further: potency means the concentration at half of the fitted maximal effect
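CellTiter-Glo luminescence gave cytotoxicity after 18 hours at 37 degrees C. The cells were HepG2 CAGA-GFP in 1% FBS DMEM, stimulated with 500 pg/mL TGF-beta after compound addition. %Activity was normalised to no-cell wells (complete cell-killing) and DMSO (no toxicity), and curves were fitted and classified.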
ATXN2 expr inh = ATXN2 expression inhibition | AID 1745845 | Potency, µM (highest dose often 57 µM), for the others: top-dose activity change, negative = inhibition, most hits filed as inhibitors | HEK-293 ATXN2-luciferase reporter, luminescence, 24 h | actives 0.72% (n = 360,000); further: potency means the concentration at half of the fitted maximal effect; on the % scale 0 is the no-effect control and ±100 the full control effect; nearly all actives have a fitted effect of over 55% in size
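ATXN2-luciferase reporter cells (luciferase flanked by upstream and downstream ATXN2 gene portions) were treated 24 h at 37 °C with compounds at up to 57 uM. SteadyGlo luminescence gave expression; GF-AFC fluorescence gave viability.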
Starred values were filed as active, the others as inactive; i = inactive; ? = inconclusive; . = no result given. Unless noted, the call rests on the fitted dose curve; in most records, active means well fitted curve in the direction sought with a large enough effect; inconclusive means small, poorly fitted or top-dose-only effect, or another doubt; inactive means no such curve, though single readings can be large; an effect the other way counts as inactive or inconclusive.

SMILES	S2 tox	IL-1B inflam inh	TGFb inhibitor	HepG2 viability	ATXN2 expr inh
CC(CNC(=O)c1ccc(CSc2nc3ccncc3n2Cc2cccc(F)c2)cc1)c1ccccc1 (centres undefined)	?	.	10µM*	-20.1%	-33.6%
Cc1ccccc1Oc1cc(-n2ncc(Cl)c(Cl)c2=O)ncn1	7.94µM*	-105.6*	3.98µM*	7.08µM*	7.94µM*
CC(C)N1CCN(c2ccc(OCC3COC(Cn4cncn4)(c4ccc(Cl)cc4Cl)O3)cc2)CC1 (centres undefined)	?	-53.0*	-17.6%	-10.7%	-20.1%
Cc1ccccc1Cn1ccn(-c2ccc(F)c(F)c2)c(=O)c1=O	.	.	6.2%	1.1%	.
CC(=O)c1cccc(NC(=O)CSc2nc(=O)n(Cc3ccco3)c3c2CCC3)c1	?	.	-28.3%	4.0%	-33.5%
O=C(CNc1ccccc1Cl)c1ccc(Br)cc1	i	-77.0*	-8.1%	-2.0%	-4.6%
Cc1cccc(NC(=O)c2c(NC(=O)C(F)(F)F)sc3c2CCCCC3)c1	.	.	1.58µM*	-111.1%	.
Fc1ccccc1Nc1nc2ccccc2o1	i	-16.1	-5.3%	7.08µM*	16.7%
CCc1ccc2nc(N(CCCN(C)C)C(=O)c3ccc(S(=O)(=O)N4CCCC4)cc3)sc2c1	?	-13.0	-28.3%	-25.1%	-25.5%
COC(=O)[C@@H]1CCCN1C(=O)c1c(OC)cc(=O)n2c1CCN(Cc1ccc3c(c1)OCCO3)CC2	i	.	.	.	.
Cc1cc2c(cc1S(=O)(=O)Nc1cccc(C(F)(F)F)c1)OCCN2C	.	.	3.55µM*	-48.8%	.
Cc1cccc(Cc2c(C)nc3c(C(=O)NCc4ccco4)cnn3c2C)c1	i	-77.8*	17.8µM*	-112.7%	-33.3%
CC(C)(C)Cc1c(-c2cccc(Cl)c2)nc2ccc(Br)cn12	i	?	-11.6%	-45.0%	13.7%
Cc1ccsc1/C=N/NC(=O)c1nnn(-c2nonc2N)c1-c1ccc2c(c1)OCO2	i	-51.9*	-19.3%	1.3%	-4.8%
CCCCCCSc1cc(-c2nc3ccc(Cl)cn3c2NC2CCCCC2)ccc1OC	i	-16.7	?	-14.4%	18.3%
CCN1CCN(CCCNC(=O)c2cc3c(s2)-c2ccccc2OC3)CC1	i	0.0	?	-30.0%	?
O=C(CCN1Cc2ccccc2OC(c2ccccc2F)C1)N1CCC(N2CCCC(O)C2)CC1 (centres undefined)	i	.	.	.	.
CC(/C=C1\SC(=O)N(CC(=O)Nc2ccc(O)cc2)C1=O)=C\c1ccccc1	?	-76.4*	?	-32.9%	-11.4%
COc1ccc(CC(=O)N2CCN(S(=O)(=O)c3ccc(Cl)s3)CC2)cc1	i	17.3	2.0%	-39.3%	.
Cc1ccc(NC(=O)N2CC3CCCN3c3ccccc32)c(C)c1 (centres undefined)	.	.	?	-24.5%	.
CC(Oc1ccccc1)C(=O)N[C@@H]1C(=O)N2C(C(=O)OCC3CCCCC3)C(C)(C)S[C@H]12 (some centres undefined)	.	.	?	-4.0%	.
COc1cccc(NC2=C(NCCO)C(=O)c3ccccc3C2=O)c1	i	-73.7*	2.8%	-6.6%	-29.4%
COc1cc(CNCCO)cc(Br)c1OCc1ccccc1Cl	i	-14.8	?	-126.8%	-16.7%
O=C(Nc1nc2c(F)cccc2s1)c1ccc2c(c1)OCCO2	i	.	6.6%	-39.0%	-66.4%
Cc1ccc(C(OCC(O)CNCc2ccc(F)cc2)c2ccccc2)cc1 (centres undefined)	?	-97.9*	?	-101.8%	.
SMILES	S2 tox	IL-1B inflam inh	TGFb inhibitor	HepG2 viability	ATXN2 expr inh
CCN(CC)CCCNc1oc(-c2ccc(OC)cc2)nc1C#N	.	.	-15.8%	6.4%	.
CN(C)c1cc(-c2ccc(Br)cc2)oc(=O)c1Cl	?	-50.8*	2.5%	-18.8%	-7.2%
Cc1cn([C@@H](CCCCNC(=O)OC(C)(C)C)C(=O)NCCCCCCCCCCC(=O)N2CCN(C(=O)OC(C)(C)C)CC2)nn1	15.8µM*	-7.3	11.2µM*	-11.5%	?
O=C(CCS(=O)(=O)c1nc(-c2cccs2)cc(C(F)(F)F)n1)Nc1cccc(O)c1	.	.	?	-93.4%	.
COc1cc(/C=C2\CC(C(C)(C)C)C/C(=C\c3cc(OC)c(OC)c(OC)c3)C2=O)cc(OC)c1OC (centres undefined)	?	-97.8*	11.2µM*	-70.8%	?
O=C(Nc1sc2c(c1C(=O)NCCO)CCCC2)c1ccco1	i	-59.2*	-1.5%	4.2%	10.0%
Cc1cc(Nc2ccc(C)c(Cl)c2)nc(N2CCOCC2)n1	i	-50.6*	?	-63.8%	-1.2%
COc1ccc(-c2csc3nc(-c4cccnc4)nc(Cl)c23)cc1OC	i	-86.7*	-17.7%	-9.6%	-33.5%
O=C(O)c1ccccc1NCCc1ccccc1	i	.	.	.	43.6%
COc1ccc(C2c3c(ccc4ccccc34)Oc3ncn4nc(Cc5ccccc5)nc4c32)cc1OC (centres undefined)	i	-10.6	-21.7%	-3.0%	0.6%
Nc1ccc(C(=O)c2cc3c(ccc4ccccc43)[nH]2)cc1	.	.	.	.	-12.5%
Cn1nnnc1SCCNCc1cc(Br)ccc1OCc1ccccc1Cl	i	.	?	-51.1%	?
COCCOC(=O)C1=C(C)N(c2ccccc2)C(=O)NC1c1cccc([N+](=O)[O-])c1 (centres undefined)	i	-2.0	-8.7%	-5.5%	2.1%
O=C(O)CCCCCN1C(=O)/C(=C/c2ccncc2)SC1=S	i	-97.5*	-1.1%	-5.3%	-11.5%
COc1cccc(/C=N/Nc2nnc(C)n2N)c1O	i	7.0	7.94µM*	-154.2%	-0.5%
O=C1c2cccc3c([N+](=O)[O-])ccc(c23)C(=O)N1Cc1cccnc1	.	-101.0*	?	-17.2%	-36.4%
CCC(=O)c1ccc(N2CCN(C(=O)c3ccccc3Br)CC2)c(F)c1	i	-54.6*	28.0%	-20.4%	-2.1%
Cc1ccc(-c2[nH]c3ccccc3c2C(C[N+](=O)[O-])c2ccco2)cc1 (centres undefined)	i	-1.2	?	15.8µM*	0.0%

Screening results (PubChem)
